Several values for one entry are separate records, joined by “and”; a condition that tells them apart may be missing. Equal values may be shown once. In all, about 73,000 compounds went through this assay and about 350 (0.48%) were called active. Another 17% or so got no clear call; they are omitted. This is one part of a sample in which actives are shown more often than they occur. The call rests on the fitted dose curve; in most records, active means well fitted activation curve with a large enough effect in the main read-out, with a control signal flat (not every such curve was filed as active); inconclusive means small, poorly fitted or top-dose-only effect, or a change in a side signal; inactive means no such curve, though single readings can be large or run the other way; reference of the percent scale not stated here.
Experiments:
[1] = qHTS Assay for Agonists of the Thyroid Stimulating Hormone Receptor; details: HEK293-CNG-TSHR cells, membrane potential dye, cAMP; measured here: parental cells max response;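 further: the control signal comes from parental cells without the receptor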
Method in brief: (§1)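 cAMP rise detected as CNG-channel membrane depolarization by fluorescent dye (emission 590 nm), 30 min after compound, following 60 min dye loading containing 100 uM RO 20-1724 at room temperature. Cells: TSHR/CNG HEK 293, with parental CNG HEK 293 as control.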

[2] = target: Thyrotropin receptor (Homo sapiens) (UniProt P16473); experiment: as above; details: HEK293-CNG-TSHR cells (CNG channel as cAMP sensor), membrane potential dye, cAMP; series mostly up to 57.1 µM
Chain of Thyrotropin receptor (Homo sapiens) (P16473 whole entry, looked up): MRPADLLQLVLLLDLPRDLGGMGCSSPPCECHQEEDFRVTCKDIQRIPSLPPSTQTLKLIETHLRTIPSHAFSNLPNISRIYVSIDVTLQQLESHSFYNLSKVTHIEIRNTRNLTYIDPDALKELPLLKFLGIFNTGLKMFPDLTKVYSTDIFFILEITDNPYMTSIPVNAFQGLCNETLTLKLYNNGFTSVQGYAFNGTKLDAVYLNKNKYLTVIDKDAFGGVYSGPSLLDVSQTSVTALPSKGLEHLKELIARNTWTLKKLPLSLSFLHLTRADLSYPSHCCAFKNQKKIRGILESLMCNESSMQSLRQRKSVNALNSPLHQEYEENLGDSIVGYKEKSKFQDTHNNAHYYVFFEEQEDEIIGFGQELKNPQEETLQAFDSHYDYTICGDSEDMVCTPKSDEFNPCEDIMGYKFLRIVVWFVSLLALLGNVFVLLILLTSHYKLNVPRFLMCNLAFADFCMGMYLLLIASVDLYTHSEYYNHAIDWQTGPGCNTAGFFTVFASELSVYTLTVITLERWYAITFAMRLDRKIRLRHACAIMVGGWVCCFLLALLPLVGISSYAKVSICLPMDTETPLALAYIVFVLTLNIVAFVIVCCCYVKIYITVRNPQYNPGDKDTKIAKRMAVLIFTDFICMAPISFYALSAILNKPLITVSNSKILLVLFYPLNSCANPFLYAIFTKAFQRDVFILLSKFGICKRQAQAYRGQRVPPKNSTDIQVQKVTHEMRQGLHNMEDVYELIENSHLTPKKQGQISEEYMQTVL
Method in brief: as §1
Potency means the concentration at half of the fitted maximal effect.

Row | SMILES | activation [1] | Potency [2] | activation [2]
1 | CCOc1ccccc1C1NC(=O)NC(C)=C1C(=O)OCc1ccco1 (stereo not given) | 0.325% | inactive | 
2 | CCNCCCNCCCNCCCNCC | -2.31% | inactive | 
3 | COc1ccc(-c2nnc(SC(=O)N3c4ccccc4Sc4ccccc43)o2)cc1 | -13.7% |  | -19.2% [at 11.4 µM] (inactive)
4 | CCC1C(C#N)=C(SC)NC2=C1C(=O)CC(C)(C)C2 (stereo not given) | 9.37% |  | 4.61% [at 11.4 µM] (inactive)
5 | O=C1OCCC=C1[C@@H](O)CCc1ccccc1 | -4.2% |  | 5.01% [at 11.4 µM] (inactive)
6 | CN(C)C(=O)c1ccc(-c2cncnc2Nc2ccccc2)cc1 | -2.37% | inactive | 
7 | COc1cccc(-c2nnc(N(C)C(=O)c3ccno3)s2)c1 | 11% |  | -1% [at 11.4 µM] (inactive)
8 | Cc1ccc2oc(=O)ccc2c1 | 1.36% | inactive | 
9 | O=C(Cn1nnc2ccccc2c1=O)Nc1cc(C(F)(F)F)ccc1N1CCOCC1 | 17.2% | inactive | 
10 | Cn1c(=O)c(-c2ccccc2)nc2cnc(N3CCNCC3)nc21 | 4.18% | inactive | 
11 | COC(=O)[C@@]1(Cc2ccc(F)cc2)[C@H]2c3cc(C(=O)N(C)C)n(CCc4c[nH]c5ccc(OC)cc45)c3C[C@H]2CN1C(=O)c1ccccc1 | 3.36% | inactive | 
12 | COCCCNC(=O)COc1cc(C)c(Cl)c(C)c1 | 3.68% | inactive | 
13 | CCOc1cc(/C=N/O)cc(Br)c1OC | 15% |  | 4.51% [at 11.4 µM] (inactive)
14 | CC(C)N(CCNC(=O)c1ccc(-n2c(=O)c(=O)[nH]c3ccccc32)cc1)C(C)C | -3.64% | inactive | 
15 | C/C(CCN1CCCCc2nc(C)c(C)cc21)=N\O[C@@H](C)c1cn([C@@H]2COC[C@@H]2O)nn1 | 6.27% |  | 4.59% [at 11.4 µM] (inactive)
16 | Cc1noc(C)c1-c1nc(Nc2ccccc2)c2ccccc2n1 | -3.31% | inactive | 
17 | O=c1c(-c2ccc(F)c(F)c2)nc2cncnc2n1-c1ccccc1 | 19.9% | inactive | 
18 | Cc1ccc2oc(=O)c3cnn(CC(=O)N4CCN(c5ccccn5)CC4)c3c2c1 | 4.94% | inactive | 
19 | CCc1cc(=O)oc2cc(C)cc(OC(C)C(=O)O)c12 (stereo not given) | 10.3% | inactive | 
20 | O=C(COC(=O)C12CC3CC(CC(C3)C1)C2)NCc1ccco1 | -8.57% | 0.794 µM (active) | 
21 | N#Cc1cccc(CSc2nnc(CCCO)n2-c2ccccc2)c1 | -1.39% | inactive | 
22 | O=C1C(c2[nH]c3ccccc3c2O)=Nc2ccccc21 | -17.9% | inactive | 

Row | SMILES | activation [1] | Potency [2] | activation [2]
23 | CNC(=O)C1(C)C=CC2(CCCCC2)N1C(C)=O (stereo not given) | 9.38% | inactive | 
24 | O=C(O)c1ccc(Cl)c(S(=O)(=O)Nc2ccccc2Cl)c1 | 5.29% | inactive | 
25 | O=C(COC(=O)CCC(=O)c1cccs1)NCc1ccco1 | 10.5% | inactive | 
26 | CCC(C)(C)N=C(NC#N)Nc1cccnc1 | 0.273% | inactive | 
27 | CC1CCN(C(=O)CSc2ccc3nnc(-c4cccc(F)c4)n3n2)CC1 | 0.67% | inactive | 
28 | COc1ccc2c(c1)C=CC1(O2)N(CCO)c2ccccc2C1(C)C (stereo not given) | 16.4% | 15.8 µM (active) | 
29 | c1ccc(-c2nnc3n2NC(c2ccc4c(c2)OCO4)S3)cc1 (stereo not given) | 27.8% | 25.1 µM (active) | 
30 | OC(CCl)CCl | 12.9% | inactive | 
31 | BrC1C(Br)C(Br)C(Br)C(Br)C1Br (stereo not given) | 2.31% | inactive | 
32 | O=C(O)[C@@H](O)Cc1ccccn1 | 4.67% |  | -3.52% [at 11.4 µM] (inactive)
33 | CC(Cc1ccccc1)C(=O)N(C)Cc1ccccc1 (stereo not given) | 16.5% | inactive | 
34 | C#CCCCCCCCCCCCCCCCC(=O)O | 7.8% | inactive | 
35 | O=C(O)CS(=O)c1ccc2c3c(cccc13)C(=O)c1ccccc1-2 (stereo not given) | -9.79% |  | -5.26% [at 11.4 µM] (inactive)
36 | Cc1cc(C)cc(C#CC2C=CC(Oc3ccc(C4CCCC4)cc3)C(CO)O2)c1 (stereo not given) | 16.7% |  | 5.07% [at 11.4 µM] (inactive)
37 | c1nc(COc2nsnc2N2CCOCC2)cs1 | -7.01% | inactive | 
38 | O=P(c1cccs1)(c1cccs1)c1cccs1 | 29% | 0.631 µM (active) | 
39 | CN1CCC(CNC(=O)c2ccc(-n3c(=O)c(=O)[nH]c4ccccc43)cc2)CC1 | -0.798% | inactive | 
40 | O=C(CN(Cc1ccccc1)C(=O)c1ccc2c(c1)OCCO2)NCc1ccc2c(c1)OCO2 | 12.9% | 7.94 µM (active) | 
41 | CCc1cc(=O)oc2cc(OCC(=O)N3CCCc4ccccc43)ccc12 | -4.75% | 25.1 µM (active) | 
42 | COC(=O)C(C(=O)OC)[C@@H]1CCCC(=O)C1 | 4.23% |  | -9.31% [at 11.4 µM] (inactive)
43 | COc1ccc(/C=C/NC(=O)Cc2ccc(OC)c(OC)c2)cc1 | 28.5% and 7.24% |  | 10.9% [at 11.4 µM] (inactive) and -1.69% [at 11.4 µM] (inactive)
44 | Cc1ccccc1NC(=O)NCc1ccco1 | 1.97% | inactive | 

Row | SMILES | activation [1] | Potency [2] | activation [2]
45 | COc1ccc(-c2cc(C(=O)NC(C(=O)O)C(C)C)c(C)o2)cc1OC (stereo not given) | 6.63% | inactive | 
46 | COc1ccc(C[C@H](N)C(=O)N[C@@H]2[C@H](O)[C@H](n3cnc4c(N(C)C)ncnc43)O[C@@H]2CO)cc1 | -1.32% | inactive | 
47 | CN(C)CCCCNC(=O)c1ccc(Cc2nc3ccccc3[nH]2)cc1 | 3.13% | inactive | 
48 | COC(=O)[C@@]1(C)C=C[C@@H](Cc2ccccc2)N1C(C)=O | 15.2% | inactive | 
49 | N[C@H](C(=O)O)c1ccc(C(=O)O)c(O)c1 | -2.63% | inactive | 
50 | COc1cccc(N2CCN(C3CC(=O)N(c4ccc(Cl)cc4)C3=O)CC2)c1 (stereo not given) | -14.4% |  | -19.1% [at 11.4 µM] (inactive)
51 | Nc1ccccc1N | -14.7% | inactive | 
52 | c1ccc2nc(C3=NCCN3)cnc2c1 | -2.21% | inactive | 
53 | O=C(CSc1nc2c(cnn2-c2ccc(F)cc2)c(=O)[nH]1)N1CCCCCC1 | 1.57% | inactive | 
54 | COC(=O)CSC1=C(C#N)C(c2ccccc2OC)C(C(=O)OC)C(=O)N1 (stereo not given) | -3.31% |  | -3.47% [at 11.4 µM] (inactive)
55 | COc1cc(Cl)c(S(=O)(=O)n2cnc(C)c2)cc1Cl | 12.1% |  | 13.5% [at 11.4 µM] (inactive)
56 | CCOC(=O)CSc1nnc(-c2ccncc2)o1 | -3.39% | inactive | 
57 | CN1CCN(c2ncc3nc(-c4ccc(Cl)cc4)c(=O)n(-c4ccccc4)c3n2)CC1 | -23% | inactive | 
58 | Cc1ccc(NC(=O)N2CCC(C(=O)NCc3ccc(F)cc3)CC2)cc1 | -2.62% | inactive | 
59 | CO[C@@H]1COC(=O)C/C=C\[C@H](C)[C@@H](NS(=O)(=O)c2ccc(C)cc2)COC(=O)C/C=C\[C@@H]1C | 2.07% and 4.9% |  | -0.576% [at 11.4 µM] (inactive) and -0.527% [at 11.4 µM] (inactive)
60 | O=C(O)c1nccnc1C(=O)Nc1ccc(Br)cn1 | 3.73% | inactive | 
61 | CC(C)(C)c1ccc(NC(=O)NCc2ccco2)cc1 | 3.69% | 3.98 µM (active) | 
62 | CO[C@H]1COC(=O)CCC[C@@H](C)[C@H](OC)COC(=O)[C@@H](C)NC(=O)C/C=C\[C@@H]1C | 4.76% |  | 0.571% [at 11.4 µM] (inactive)
63 | CC1(C)S[C@@H]2[C@@H](NC(=O)[C@@H](N)c3ccccc3)C(=O)N2[C@H]1C(=O)O | -1.13% | inactive | 
64 | CCOC(=O)c1c(NC(=O)CCC(=O)NCc2ccco2)sc2c1CCCC2 | 12.9% | inactive | 
65 | C=CCOC(=O)C(C(C)=O)C(NC(=O)OC)c1ccccc1 (stereo not given) | 4.24% |  | -0.17% [at 11.4 µM] (inactive)
66 | CO[C@@H]1COC(=O)[C@H](Cc2ccccc2)NC(=O)C/C=C\[C@@H](C)[C@H](OC)COC(=O)[C@@H](C)NC(=O)C/C=C\[C@H]1C | 8.45% and -4.16% |  | -6.09% [at 11.4 µM] (inactive) and -4.32% [at 11.4 µM] (inactive)

Row | SMILES | activation [1] | Potency [2] | activation [2]
67 | COc1cccc([C@H]2Oc3ccc(OC)cc3/C(=N\OCC[C@@H]3C=C[C@H](OC(C)=O)[C@H](COC(C)=O)O3)[C@@H]2O)c1 | 1.81% |  | 9.23% [at 11.4 µM] (inactive)
68 | O=C(COc1ccccc1)NCc1ccc2c(c1)OCO2 | 27.1% | inactive | 
69 | COc1ccc(OC)c(Nc2nc(-c3ccc(O)c(O)c3)cs2)c1 | -4.42% | inactive | 
70 | C=CCn1cnc2scc(-c3ccccc3)c2c1=O | -2.42% | inactive | 
71 | O=C(C1CCN(CC2CCCCC2)CC1)N1CCCC1 | 16.6% | inactive | 
72 | OC(COc1cccc(OCC(O)CN2CCCC2)c1)CN1CCCC1 (stereo not given) | -1.83% |  | -1.13% [at 11.4 µM] (inactive)
73 | O=C1C[C@@H](O)[C@@H](O)[C@H]2[C@@H]3C(=O)N(Cc4ccc5c(c4)OCO5)C(=O)[C@@H]3CC[C@H]12 | 0.478% and -2.17% |  | 1.51% [at 11.4 µM] (inactive) and -4.05% [at 11.4 µM] (inactive)
74 | O=C(Cn1cc2c(n1)CCCCC2)NCCN1CCOCC1 | 1.85% | inactive | 
75 | COC(=O)C1(C)C=CC2(CCCCC2)N1C(C)=O (stereo not given) | 19.4% | inactive | 
76 | CCC(Sc1nncn1C)C(=O)Nc1nnc(-c2ccc(Cl)cc2)s1 (stereo not given) | -6.53% | inactive | 
77 | O=C(Cl)c1ccc([N+](=O)[O-])cc1 | -6.7% | inactive | 
78 | C=CCOC(=O)COCCC(C)C | 1.07% | inactive | 
79 | CC(=O)Nc1cc2ccc(OC(C)=O)cc2oc1=O | -10.5% | inactive | 
80 | COC(=O)[C@@H]1CC[C@H](C)[C@@H](c2ccc(C)cc2)N1C(=O)c1ccc(/C=N\O[C@@H](C)c2cn([C@H](CO)Cc3ccccc3)nn2)cc1 | 9.66% and 5.24% |  | 0.181% [at 11.4 µM] (inactive) and 4.03% [at 11.4 µM] (inactive)
81 | O=C1OC(NC(=O)c2ccccc2)C(N2CCOCC2)=C1Cl (stereo not given) | 4.11% | inactive | 
82 | O=C(CC1(O)C(=O)N(CN2CCOCC2)c2ccccc21)c1ccccc1 (stereo not given) | 1.28% | inactive | 
83 | COc1ccc(OC)c(NC(=O)CSc2nc(N)c(-c3ccccc3)c(=O)[nH]2)c1 | 9.04% | 25.1 µM (active) | 
84 | Cn1c(=O)n2n(c1=O)[C@H]1[C@H](O)[C@H]3O[C@H]3C(=O)[C@H]1CC2 | 0.42% |  | -7.07% [at 11.4 µM] (inactive)
85 | CCOC(=O)c1cnc(-n2nc(C)cc2C)nc1-n1nc(C)cc1C | 1.88% | 3.16 µM (active) | 

— PubChem BioAssay AID926 (National Center for Advancing Translational Sciences (NCATS), 2007)
